Bioassay records: PubChem, National Center for Advancing Translational Sciences (NCATS)
Hits are enriched below; roughly 7.2% of the tested compounds scored in any of these assays.
FLuc inh – qHTS Assay for Inhibitors of Firefly Luciferase; Luciferin 4-monooxygenase (Photinus pyralis), P08659; purified firefly luciferase, luminescence, 8 min; Potency, µM (series often up to 57.1 µM), for inactives: at the highest dose activity change, negative = inhibition, most hits filed as inhibitors; 72,000 tested, 2.2% active; AID 411, 2009; also: % is scaled to controls: 0 for no effect and ±100 for the full control effect; nearly all actives have a fitted effect of over 40% in size
Target sequence (P08659 whole entry, looked up): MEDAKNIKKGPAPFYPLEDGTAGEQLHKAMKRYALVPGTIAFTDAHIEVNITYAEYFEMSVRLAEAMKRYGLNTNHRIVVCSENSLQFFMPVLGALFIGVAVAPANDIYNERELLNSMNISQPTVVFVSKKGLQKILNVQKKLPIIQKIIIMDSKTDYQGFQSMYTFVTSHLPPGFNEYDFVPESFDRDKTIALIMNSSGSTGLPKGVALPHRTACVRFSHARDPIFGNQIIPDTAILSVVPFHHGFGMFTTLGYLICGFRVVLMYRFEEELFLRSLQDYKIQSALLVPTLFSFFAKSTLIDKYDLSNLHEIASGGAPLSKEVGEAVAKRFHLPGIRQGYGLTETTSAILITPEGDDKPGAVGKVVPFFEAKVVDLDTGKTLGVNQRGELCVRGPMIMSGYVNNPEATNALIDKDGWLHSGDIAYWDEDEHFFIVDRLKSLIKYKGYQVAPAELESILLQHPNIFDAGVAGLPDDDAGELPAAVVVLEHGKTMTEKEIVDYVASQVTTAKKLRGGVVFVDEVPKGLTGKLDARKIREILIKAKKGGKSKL
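qHTS concentration-response profiling: light output of P. pyralis luciferase with luciferin and 10 uM ATP, imidazole buffer pH 7.2. Read by luminescence after 8-min room-temperature incubation.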
TSHR ag – qHTS Assay for Agonists of the Thyroid Stimulating Hormone Receptor; 73,000 tested, 0.48% active; Thyrotropin receptor (Homo sapiens), P16473; Potency, µM (top dose mostly 57.1 µM), for the others: top-dose activation, actives largely listed as activators; HEK293-CNG-TSHR cells (CNG channel as cAMP sensor), membrane potential dye, cAMP; active = well fitted activation curve with a large enough effect in the main read-out, with a control signal flat, not every such curve was filed as active; inconclusive = small, poorly fitted or top-dose-only effect, or a change in a side signal; inactive = no such curve, though single readings can be large or run the other way; % of control where 0% means no effect;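 also: the control signal comes from parental cells without the receptor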
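HEK 293 cells stably expressing TSHR and a modified CNG channel, with CNG-only parental cells as counterscreen, were preloaded 60 min at room temperature with membrane potential dye containing 100 uM RO 20-1724. Compound exposure was 30 min, and depolarization was read as fluorescence at 590 nm.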
HEK293 cAMP ctrl – qHTS Assay for Agonists of the Thyroid Stimulating Hormone Receptor: Activators of Intracellular cAMP Concentrations in Parental HEK 293; parental HEK293 CNG cAMP sensor, membrane potential fluorescence; Potency, µM (highest dose often 57.1 µM), for the others: at the highest dose activation, hits mostly activators; 73,000 tested, 2.5% active; AID 938, 2007; also: % of control where 0% means no effect; nearly all actives have a fitted effect of over 55% in size
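Counterscreen for endogenous-receptor signalling: CNG-channel HEK 293 cells report cAMP rise by membrane depolarization. After 60 min dye equilibration with 100 uM RO 20-1724, compounds incubated 30 min before bottom-read fluorescence at 590 nm.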
Tau fil binding – qHTS Assay for Tau Filament Binding | Microtubule-associated protein tau (Homo sapiens), P10636 | recombinant tau filaments, thioflavin S fluorescence, 15 h; filaments grown with octadecylsulfate alongside compound | Potency, µM (titrated, usually from 57.1 µM), for inactives: at the highest dose activity change, negative = inhibition | 71,000 tested, 2% active | AID 596, 2007;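 also: % is scaled to controls: 0 for no effect and ±100 for the full control effect; actives lower thioflavin S fluorescence by blocking filaments or displacing dye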
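Quantitative HTS: thioflavine S signal from ODS-induced tau filaments, excited at 450 nm, emission 510 nm. Conditions: 1 uM tau, 30 uM ODS, 15 h at 37 C, pH 7.4.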
ERK AVP block – qHTS Assay for Inhibitors of the ERK Signaling Pathway using a Homogeneous Screening Assay; 72,000 tested, 0.99% active; HEK293-V1b, vasopressin-stimulated pERK AlphaScreen; Potency, µM (top dose mostly 57.5 µM), inactives show top-dose activity, negative = inhibition, hits mostly inhibitors; AID 995, 2007; also: % is scaled to controls: 0 for no effect and ±100 for the full control effect; nearly all actives have a fitted effect of over 55% in size
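HEK293 cells stably expressing V1b receptor, seeded overnight in 1% FBS, were treated with compounds for 30 min at 37C, then stimulated 5 min with 25 nM vasopressin; phospho-ERK read by AlphaScreen SureFire after lysis.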
PK Bst – Pyruvate Kinase | purified pyruvate kinase, luminescence ATP production; ribose 5-phosphate activator present at AC10 | Potency, µM | 51,000 tested, 1.2% active | AID 361, 2006; in the data active = potency below about 11 µM; inconclusive = mostly about 12 µM to 25 µM;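 the screen sought inhibitors and activators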;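 also: scaled between full activation by ribose 5 phosphate and full inhibition by luteolin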
* marks the source's active call; other numbers are inactive results; i = inactive; u = inconclusive; x = no result given; [ ] = another dose, or the depositor's remark. Unless noted, calls follow the shape of the dose curve; as a rule, active = well fitted curve in the direction sought with a large enough effect; inconclusive = small, poorly fitted or top-dose-only effect, or another doubt; inactive = no such curve, though single readings can be large; an effect the other way counts as inactive or inconclusive. Potency is read from the fitted curve at half-maximal effect.

SMILES	FLuc inh	TSHR ag	HEK293 cAMP ctrl	Tau fil binding	ERK AVP block	PK Bst
O=c1c(-c2ccc(Cl)cc2)nc2cnc(N3CCOCC3)nc2n1C1CC1	-1%[11.4 µM]	3%	4%	20%	-4%	x
Cc1ccc(Nc2nc(N3CCOCC3)nc(N3CCOCC3)n2)cc1	1%	3%	0%	80%	-17%	x
O=C1CCCC=C1[C@@H](O)CCOCc1ccccc1	0%[11.4 µM]	3%[11.4 µM]	2%[11.4 µM]	x	-15%[11.5 µM]	x
Cc1noc(C)c1-c1cc(NC2CC2)ncn1	3%[2.29 µM]	2%	-5%	4%	-5%	x
O=c1c2ccccc2sc2c(CO)ccc(NCCN3CCCCC3)c12	2%[11.4 µM]	7%[11.4 µM]	21%[11.4 µM]	3.2µM*	-2%[11.5 µM]	x
Cc1c(NC(=O)CN2C(=O)c3ccccc3S2(=O)=O)c(=O)n(-c2ccccc2)n1C	2%	0%	-1%	1%	-7%	>57
N=c1n(Cc2ccccc2)c2ccccc2n1CC(O)COc1ccccc1 (stereo not given)	2%	17%	4%	2%	-12%	>57
CCOC(=O)CNC(=O)c1cnn2cccnc12	-1%	-9%	1%	10%	-4%	>57
CCOC(=O)C1CCN(C(=O)c2cc3cc4cc(OC)ccc4nc3o2)CC1	-5%	-1%	14%	-4%	3%	i
Cc1ccc2[nH]c(-c3cccc(N)c3)cc2c1	13µM*	-16%[11.4 µM]	-19%	10µM*	7%	u
CCN1CCN(Cc2ccc3c(c2)Cc2ccccc2-3)CC1	-4%	10%	9%	-5%	-19%	x
O=C(NC1=NCCS1)Nc1ccccc1	16µM*	1%	2%	2%	11%	i
Cn1c(=O)c(-c2cccs2)nc2cnc(Oc3ccccc3)nc21	0%[11.4 µM]	x	10%	52%	-13%	x
O=C(/C=C/Nc1ccc(F)c(Cl)c1)c1ccco1	16µM*	31%	22%	-10%	u	i
CN(CCc1ccccn1)c1ccc2c(c1)Cc1ccccc1-2	-6%[11.4 µM]	-1%[11.4 µM]	-1%[11.4 µM]	u	-5%[11.5 µM]	x
O=CC(=O)c1ccccc1	x	-6%	26%	10%	41%	x
Nc1nc2c(nc(Br)n2C2OC(CO)C(O)C2O)c(=O)[nH]1 (stereo not given)	x	x	x	x	7%	x
CCOc1ccc(C(=O)Nc2cc(C)on2)cc1OCC	0%	-15%	2%	6%	u	i
Cc1nc(SCC(=O)NCc2ccco2)nc(C)c1C	3%	4%	-1%	19%	21%	>57
Nc1nc2c(ncn2[C@@H]2O[C@H](CO)[C@@H](O)[C@H]2O)c(=O)[nH]1	x	x	x	x	-18%	x
COCCCNc1ncnc2nc[nH]c12	6.3µM*	13%	16%	120%	x	x
Cc1ccc(-c2nnc(SCc3ccccc3F)o2)cc1	20µM*	u	u	11%	140%	i
O=S1(=O)C=C(Sc2nc3cc(Cl)ccc3o2)c2ccccc21	-20%	2%	7%	-1%	10µM*	>57
Nc1nonc1-c1nc2ccccc2[nH]1	0%	12%	4%	-4%	-26%	x
CCOc1ccc(-c2nn3c(-c4ccccc4)nnc3s2)cc1	-1%	u	u	80%	-20%	5.1*
Cc1cc(C(=O)CN2C(=O)c3ccccc3C2=O)c(C)n1Cc1cccs1	7.9µM*	3%	2%	9%	-2%	11*
Cc1ccc(S(=O)(=O)Oc2ccc(N=Nc3ccc(-c4ccc(N=Nc5c(O)ccc6cc(S(=O)(=O)O)cc(S(=O)(=O)O)c56)c(C)c4)cc3C)cc2)cc1	x	4%	12%	0.01µM*	25µM*	x
COCCOC(=O)C1=C(C)Nc2nc(C)nn2C1c1ccc(F)cc1 (stereo not given)	1%	-4%	5%	-5%	-7%	>57
